Rows were chosen to be rich in hits. Some 11% of all compounds tested hit in one or more screens of this group.
ALDH1A1 block: ALDH1A1 (human) enzyme inhibition. P00352. Purified ALDH1A1, NADH fluorescence, propionaldehyde substrate. Potency, µM (series often up to 75.3 µM), without a hit: at the top dose activity, negative = inhibition, hits mostly inhibitors. actives 7.3% (n = 220,000). AID 1030;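 also: potency is read from the fitted curve at half-maximal effect; plate controls were no enzyme wells and a reference inhibitor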
Target sequence (P00352 whole entry, looked up): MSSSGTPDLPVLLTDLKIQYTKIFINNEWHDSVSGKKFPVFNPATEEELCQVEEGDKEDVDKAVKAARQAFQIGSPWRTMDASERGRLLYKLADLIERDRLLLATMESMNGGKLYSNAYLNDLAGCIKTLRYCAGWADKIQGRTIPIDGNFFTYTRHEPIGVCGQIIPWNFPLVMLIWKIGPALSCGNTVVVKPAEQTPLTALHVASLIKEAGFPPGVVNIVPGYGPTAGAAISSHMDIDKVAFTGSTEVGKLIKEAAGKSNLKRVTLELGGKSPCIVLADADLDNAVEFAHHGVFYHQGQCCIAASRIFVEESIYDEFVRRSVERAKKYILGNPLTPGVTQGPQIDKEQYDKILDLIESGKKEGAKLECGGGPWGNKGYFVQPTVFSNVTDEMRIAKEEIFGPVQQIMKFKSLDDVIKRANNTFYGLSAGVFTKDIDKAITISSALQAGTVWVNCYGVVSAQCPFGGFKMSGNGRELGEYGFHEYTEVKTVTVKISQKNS
HPGD block: inhibitors of human 15-hydroxyprostaglandin dehydrogenase (HPGD). purified HPGD, NADH fluorescence kinetic, PGE2 substrate. P15428. Potency, µM, for the others: at the highest dose activity change, negative = inhibition, actives largely listed as inhibitors. actives 4.3% (n = 150,000); also: potency is read from the fitted curve at half-maximal effect
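20 nM HPGD preincubated 15 min at room temperature with compound in 50 mM Tris-HCl pH 8, 0.01% Tween 20. Started with 1 mM NAD+ and 30 uM prostaglandin E2; NADH fluorescence (360/450 nm) read 5 times over 30-s intervals, last minus first.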
PNC assembly inh: perinucleolar compartment assembly inhibition | PC3M PTB-GFP, PNC prevalence imaging, 16 h; stronger effect = lower value | activity change (PNC), negative = inhibition, % at 10 µM | actives 3.1% (n = 140,000) | AID 2417;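 active = readout at or below -70, meaning at least 70% loss of cells showing the perinucleolar compartment, a nuclear body marking cancer cells; inconclusive = readout between -30 and a set limit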;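 also: plate controls were DMSO wells for no effect and camptothecin positive control wells for full effect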
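Compounds are pinned in duplicate onto adhered PC3M cells stably expressing GFP-tagged PTB and incubated 16 h at 37 C. Cells are then fixed, nuclei stained with Hoechst, and PNC-positive cells counted.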
KDM4E inh: inhibitors of human JMJD2E histone demethylase. AID 2147. JMJD2E catalytic domain, FDH-coupled NADH fluorescence (FDH is formaldehyde dehydrogenase). Potency, µM (titrated, usually from 57.1 µM), for inactives: top-dose activity change, negative = inhibition, usual class: inhibitors. actives 1.6% (n = 230,000);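 also: potency is read from the fitted curve at half-maximal effect; 0% = wells with enzyme and -100% = buffer wells without enzyme; nearly all actives have a fitted effect of over 50% in size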
An asterisk follows results filed as active; u = inconclusive; x = no result given; [ ] = dose if it differs, or a comment. Unless noted, calls follow the shape of the dose curve; as a rule, active = well fitted inhibition curve with a large enough effect (not every such curve was filed as active); inconclusive = small, poorly fitted or top-dose-only effect, or another doubt; inactive = no such curve, though single readings can be large or run the other way. Unless noted, % is scaled to controls: 0 for no effect and ±100 for the full control effect.

SMILES	ALDH1A1 block	HPGD block	PNC assembly inh	KDM4E inh
O=C(O)[C@H]1C(=CCO)O[C@H]2CC(=O)N12	u	-20%	x	1%
CCn1ccnc1CN(C)Cc1cn(-c2cc(C)ccc2C)nc1-c1ccccc1	28µM*	x	x	u
O=C(c1cnccn1)N1CCN(c2ccccc2)CC1	2%	-5%	5	3%
CCOC(=O)c1ccccc1NC(=O)c1cc(S(=O)(=O)N2CCOCC2)ccc1F	-4%	-4%	17	-14%
COc1cc(C2C(C#N)=C(N)Oc3cc(C)n(CC4CCCO4)c(=O)c32)cc2c1OCO2 (configuration not stated)	25µM*	-19%	13	-24%
NNC(=O)c1ccc(Oc2cc(Cl)cc(Cl)c2)o1	0.16µM*	x	x	-6%
COC(=O)c1cccc(S(=O)(=O)N2CCC(c3nc4ccccc4o3)CC2)c1	12%	-12%	136	-1%
O=C(NNC(=S)Nc1ccc(Br)cc1Cl)c1ccncc1	18µM*	-20%	u	-1%
COc1ccc(S(=O)(=O)n2ccc(C(C)Oc3ccc(-c4ccccc4)c(F)c3)n2)cc1 (configuration not stated)	8%	-14%	u	1%
Cc1ccc(S(=O)(=O)Cc2c(C)noc2C)cc1	3%	-15%	13	-1%
COc1cccc(NC(=O)CSc2nnc(-c3ccc(C)cc3)o2)c1	13%	-15%	26	u
OCCN1CCN(c2nc(NCc3ccco3)c3ccccc3n2)CC1	u	-18%	-88*	u
COCCn1c(SCC(=O)Nc2cc(C)on2)nnc1-c1ccco1	u	-6%	-23	-2%
Cc1cc2oc(=O)cc(CSc3nc(N)cc(N)n3)c2cc1C(C)C	18µM*	-27%	u	12%
CCN1CCCc2cc(CN(CCN3CCOCC3)C(=S)Nc3cccc(OC)c3)ccc21	16µM*	x	x	-15%
CO[C@H]1COC(=O)CCC[C@@H](C)[C@H](OC)COC(=O)[C@H]2CCCN2C(=O)C/C=C\[C@@H]1C	8%[13.5 µM]	x	x	x
O=C(CSc1nc2ccccc2s1)c1cc2ccccc2o1	u	22µM*	12	-6%
Cc1ccc(OCC(=O)Nc2ccccc2F)cc1C	-4%	x	x	-20%
O=C(NC(=S)Nc1ccccn1)c1cccc([N+](=O)[O-])c1	-12%	x	x	-4%
CCCCCCCCCc1nc2sc3c(c2c(=O)n1NC(=O)c1ccc([N+](=O)[O-])cc1)CC(C)(C)OC3	7.1µM*	-7%	u	-7%
COC(=O)C1=C(C)NC(=O)/C1=C\c1cc(C)n(-c2cccc(C)c2)c1C	u	-6%	-20	-12%
COc1ccc(S(=O)(=O)N2Cc3ccccc3CC2C(=O)Nc2nccs2)cc1 (configuration not stated)	5µM*	-14%	24	8%
COc1cc2nc(Cl)nc(N3CCN(C)CC3)c2cc1OC	-9%	x	x	0%
O=c1[nH][nH]c(=S)n1-c1ccccc1C(F)(F)F	x	x	x	6.3µM*
O=C1CCCC(=O)C1CS(=O)(=O)c1ccccc1	13µM*	x	x	-15%
SMILES	ALDH1A1 block	HPGD block	PNC assembly inh	KDM4E inh
Cn1nc(C(=O)N2CCN(S(=O)(=O)/C=C/c3ccccc3)CC2)c2ccccc2c1=O	u	-10%	29	-2%
Cc1cc(C)cc(NC(=O)Nc2ccccc2N2CCCCC2)c1	x	x	x	5%
O=C(Nc1ccccc1)c1ccccc1OCC(O)CN1C(=O)c2ccccc2S1(=O)=O (configuration not stated)	u	-17%	6	7%
O=C(O)c1cnc(-c2ccccc2)nc1Sc1cccc(Cl)c1	-3%	22µM*	u	7%
CC1CCCN(CCCCOc2cccc(Br)c2)C1 (configuration not stated)	-12%	-1%	u	3%
CCCN(C(=O)CCl)C1=CCCCC1	0.71µM*	x	x	-1%
Cc1ccc(S(=O)(=O)n2nnc3ccccc32)c(C)c1C	u	x	x	-26%
O=C1CCCC2=C1C(c1ccccc1)CC(=O)N2c1ccc(F)cc1F (configuration not stated)	13%	x	x	6%
COc1cc(OC)c(-c2c3cc(O)c(=O)cc-3oc3cc(O)c(O)cc23)cc1OC	10µM*	16µM*	-27	5µM*
O=C(NN1CCCCC1)c1ccc(COc2ccc(Cl)cc2)cc1	14%	x	x	1%
O=C(c1ccccc1)N1CCN(S(=O)(=O)N2CCCCC2)CC1	-1%	-4%	u	1%
COc1cccc(-c2nc(N3CCN(C)CC3)c3ccccc3n2)c1	9%	x	x	x
O=C(CCCCCn1c(=S)[nH]c2ccccc2c1=O)N1CCOCC1	4%	14µM*	11	2%
COC(=O)N/N=C/c1ccc(-c2ccc(C)c(Cl)c2)o1	-11%	14µM*	3	u
CC(=O)c1cccc(NC(=S)NC(=O)c2cccc(Cl)c2)c1	20µM*	u	u	-4%
CCc1cccc(C)c1NC(=O)CN(C)Cc1ccccc1F	3%	-10%	25	9%
Cc1ccc(S(=O)(=O)N(CC(=O)N/N=C/c2ccccc2C(=O)O)c2cc(Cl)cc(Cl)c2)cc1	4%	x	x	4%
O=C(NCCc1ccccc1F)C1CCCN1S(=O)(=O)c1ccc2ccccc2c1 (configuration not stated)	2%	16µM*	-10	-6%
COc1ccc(-n2c(=O)c3ccccc3n(Cc3ccccc3F)c2=O)cc1OC	-1%	x	x	-8%
COc1cc2[nH]c(=O)n3nc(-c4ccccc4)nc3c2cc1OC	u	u	-100*	u
Cc1nnc(-c2cnn(-c3ccccc3)c2N)n1Cc1cccc(C(F)(F)F)c1	u	13µM*	-10	0%
COc1cc(Nc2ccc(C(=O)O)cc2[N+](=O)[O-])cc(OC)c1	9%	20µM*	-11	11%
COc1ccc(CCN2C(=O)CSC2=Nc2ccc(C(C)C)cc2)cc1OC	x	x	x	2%
O=C(O)c1cccc2c1C(=O)c1ccccc1C2=O	u	x	x	-11%
Cn1cnnc1SC1CCCCC1NS(=O)(=O)c1ccc(Cl)cc1 (configuration not stated)	13µM*	-3%	121	-6%
CCn1c2ccc(C)cc2c2nc3cc(C(=O)O)ccc3nc21	-10%	u	3	u
COc1ccc(OC)c(NC(=O)CSc2nnc(CNc3ccc(F)cc3)o2)c1	-5%	-4%	36	0%
CC(C)(C)c1ccc(S(=O)(=O)/C=C\C#N)cc1	0.056µM*	2.8µM*	x	u
COc1ccc(NC(=S)NC(=O)CC(C)C)c(OC)c1	-1%	x	x	-5%
c1cnc(N2CC[N+]3(CCCC3)CC2)nc1	5%	-15%	42	u

Screening data as filed in PubChem BioAssay.
